KDM5B inh – Primary screen for KDM5B Histone Demethylases FDH-coupled qHTS; hit rate 2.6% among 220,000; AID 1347165, 2019; Potency, µM (series often up to 57.7 µM), usual class: inhibitors; KDM5B demethylase, FDH-coupled NADH fluorescence (FDH is formaldehyde dehydrogenase); Lysine-specific demethylase 5B (Homo sapiens), Q9UGL1; active means well fitted inhibition curve with a large enough effect; further: 0% is about no effect; nearly all actives have a fitted effect of over 70% in size
Target sequence (Q9UGL1 whole entry, looked up): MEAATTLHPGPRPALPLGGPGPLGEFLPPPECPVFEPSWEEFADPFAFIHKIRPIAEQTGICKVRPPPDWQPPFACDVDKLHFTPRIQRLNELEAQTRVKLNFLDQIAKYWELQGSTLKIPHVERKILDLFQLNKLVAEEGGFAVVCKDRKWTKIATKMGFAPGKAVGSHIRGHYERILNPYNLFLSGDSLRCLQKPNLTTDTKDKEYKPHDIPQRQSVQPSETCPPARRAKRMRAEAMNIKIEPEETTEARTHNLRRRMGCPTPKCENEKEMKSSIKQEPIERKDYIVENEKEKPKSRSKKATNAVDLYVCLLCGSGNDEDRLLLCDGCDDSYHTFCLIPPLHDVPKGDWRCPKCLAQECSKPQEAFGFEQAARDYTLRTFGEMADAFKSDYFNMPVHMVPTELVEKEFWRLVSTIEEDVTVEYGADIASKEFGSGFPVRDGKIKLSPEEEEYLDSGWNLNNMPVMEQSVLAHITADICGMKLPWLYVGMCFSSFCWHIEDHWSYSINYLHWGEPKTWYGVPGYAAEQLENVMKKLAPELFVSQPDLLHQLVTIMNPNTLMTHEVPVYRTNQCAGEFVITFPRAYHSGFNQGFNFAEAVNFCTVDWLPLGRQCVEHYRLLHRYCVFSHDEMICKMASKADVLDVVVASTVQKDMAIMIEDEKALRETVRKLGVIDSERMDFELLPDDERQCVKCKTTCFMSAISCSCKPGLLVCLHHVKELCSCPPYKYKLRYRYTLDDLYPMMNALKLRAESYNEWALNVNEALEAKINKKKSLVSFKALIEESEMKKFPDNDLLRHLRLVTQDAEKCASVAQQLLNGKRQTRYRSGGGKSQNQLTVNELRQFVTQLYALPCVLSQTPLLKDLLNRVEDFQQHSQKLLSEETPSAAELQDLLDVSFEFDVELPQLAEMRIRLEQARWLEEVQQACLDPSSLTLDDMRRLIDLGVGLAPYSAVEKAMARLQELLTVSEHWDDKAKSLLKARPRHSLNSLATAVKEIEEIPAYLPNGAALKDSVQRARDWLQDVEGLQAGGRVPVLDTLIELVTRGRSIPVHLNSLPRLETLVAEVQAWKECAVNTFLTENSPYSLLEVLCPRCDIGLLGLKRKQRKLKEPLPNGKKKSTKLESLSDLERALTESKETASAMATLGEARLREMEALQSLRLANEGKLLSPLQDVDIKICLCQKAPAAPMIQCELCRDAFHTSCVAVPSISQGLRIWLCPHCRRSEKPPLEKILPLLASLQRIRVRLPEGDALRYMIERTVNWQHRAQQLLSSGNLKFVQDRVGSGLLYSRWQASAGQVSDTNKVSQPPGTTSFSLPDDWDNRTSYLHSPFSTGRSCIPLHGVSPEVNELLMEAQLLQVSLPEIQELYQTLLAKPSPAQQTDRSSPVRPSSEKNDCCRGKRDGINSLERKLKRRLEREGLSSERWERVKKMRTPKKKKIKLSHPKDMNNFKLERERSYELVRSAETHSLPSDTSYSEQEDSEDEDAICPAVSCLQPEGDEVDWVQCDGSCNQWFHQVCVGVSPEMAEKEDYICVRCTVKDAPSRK
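qHTS format, multiple compound concentrations. Buffer 50 mM HEPES pH 7.5/0.01% Tween-20; 200 nM KDM5BΔAP final; 10 min compound preincubation; substrate-mix levels 12.5 µM peptide, 25 µM α-KG, 0.25 mM NAD⁺; 30 min RT; ΔRFU.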
* hit, by the source's call; i = inactive. The entries come from a sample that favours hits as a whole. Potency means the concentration at half of the fitted maximal effect.

SMILES | KDM5B inh
O=[S+]1([O-])NC2(CCCN(Cc3c(F)cccc3F)C2)COc2ccccc21 (stereo not given) | i
COc1ccc([S+](=O)([O-])c2nnn3c2nc(NC2CC2)c2ccccc23)cc1 | 89µM*
O=C(c1cc(F)ccc1F)N1CCC(Cc2nc(-c3ccc(F)cc3)no2)CC1 | i
C[C@]1(CO)[C@H]2Cc3sc(NC(=O)C4CCCCC4)nc3[C@@H](CC(=O)N3CCOCC3)[C@]2(C)CC[C@H]1O | i
O=C(Cc1c[nH]c2ncc(-c3cccnc3)cc12)Nc1ccccc1 | i
S=c1[nH]nc(Cc2n[nH]c(=S)n2-c2ccccc2)n1-c1ccccc1 | i
O=C1Nc2ccc(-c3cccc(C(F)(F)F)c3)cc2C(=O)N2CCN(C(=O)c3ccco3)C[C@@H]12 | 35µM*
COc1ccc(-c2ccc3nnc(CNC(=O)c4ccc(OC)nc4OC)n3n2)cc1 | 32µM*
COc1cccc(CNC(=O)c2noc(-c3ccc(C)cc3)n2)c1 | i
O=c1n(CC2CC2)nc2n1CCN(S(=O)(=O)c1cccs1)C2 | i
Cn1c(CN2CCN(c3ncccc3C#N)CC2)nnc1C1CC(N)C1 (stereo not given) | i
COCCN1C(=O)CS(=O)C12CCN(C(=O)C1(c3ccc(OC)cc3)CC1)CC2 (stereo not given) | i
CCS(=O)(=O)N(C1CC1)C1CCOC2(CCN(C(=O)c3sc(C)nc3C)CC2)C1 (stereo not given) | i
COc1ccc(CNC(=O)c2c(C)noc2-c2ccco2)cc1 | i
COc1ccc(CC(=O)N[C@@H]2CCNC[C@H]2O)c(OC)c1 | i
Cn1cc(-c2cc(=O)c3ccnc(NCc4ccc(F)cc4)c3o2)cn1 | 32µM*
CCOc1ccccc1C(=O)NCC(=O)N1CCN(c2ccccn2)CC1 | 28µM*
O=C(NCc1cccc(Cl)c1)c1noc(-c2ccc3c(c2)OCO3)n1 | 28µM*
Cc1ccc(C)c(C(=O)N2CCCC(n3cc(-c4nc(C)no4)nn3)C2)c1 (stereo not given) | i
O=C(Nc1ccc(C2(C(=O)NCC3CC3)CCCCC2)cc1)C1CC1 | i
COc1cc(OC)cc(-c2onc(C)c2C(=O)NCCOc2ccccc2)c1 | i
O=C1COc2ccc(-c3csc(Nc4ccc(F)c(Cl)c4)n3)cc2N1 | i
Cc1cccc(C(=O)NCCC(=O)NCc2ccccc2F)c1 | i
Cc1nccn1CC(=O)N1CCCn2cc(-c3ccccc3F)nc21 | i
CC(=O)NC1(C)CCCN(Cc2cccc(-c3cccc(F)c3)c2)C1 (stereo not given) | i
SMILES | KDM5B inh
CC1Cc2ccccc2C(CCc2ccccc2)=N1 (stereo not given) | i
O=C(Cn1nc(C(=O)O)c2ccccc2c1=O)c1cc(F)ccc1F | i
Cc1cccc(-n2ncc(C(=O)N3CCOCC3)c2C2CCN(C(=O)OC(C)(C)C)CC2)c1 | i
Cc1ccc(C(C)C)c(OC2(c3ccccc3)OC(=O)c3ccccc32)c1 (stereo not given) | i
COc1ccc(F)cc1C(=O)C(=O)O | i
COc1ccc(OCC2(C)COc3ccc(C(=O)N4C[C@@H](C)O[C@@H](C)C4)cc3N2)cc1 (stereo not given in full) | i
CNC(=O)c1cccc(-c2cnc3[nH]cc(CC(=O)NCCOC)c3c2)c1 | i
O=C(NCc1cccnc1)c1nc(-c2ccc(F)cc2)c2ccccn12 | 28µM*
COCCn1c(=O)c2c(n1Cc1ccccc1)CN(C(=O)Cc1cccc(F)c1)CC2 | i
C=CCNC(=O)[C@@H]1Cc2cn(CC#CC)c3cccc(c23)[C@H](CC(C)C)N1 | i
Cc1nnc2sc(-c3ccc(CNC(=O)C(C)(C)Oc4ccc(Cl)cc4)cc3)nn12 | i
CCOCCCNC(=O)c1c(C)noc1-c1ccc(OC(F)(F)F)cc1 | i
O=C(Nc1cccc(S(=O)(=O)N2CCCCC2)c1)c1ccc(OCc2cn3ccccc3n2)cc1 | i
Cc1cccc(-c2cc(C(=O)N3CCN(c4ncccn4)CC3)c3ccccc3n2)c1 | i
COc1ccccc1C(=O)OCc1cccc(C#N)c1 | i
COCCNC(=O)[C@H]1C[C@H](Oc2ccccc2)CN1C(=O)c1cccc(OC)c1 | i
CCCCN1CCN(C(=O)c2ccccc2OCc2nc(-c3ccc(C)cc3)no2)CC1 | i
Cc1cccc(/C=C(/C(=O)NC2CC2)c2cccs2)c1 | i
CSc1ccc(NC(=O)CCc2ccc(F)cc2)cc1 | i
COc1cccc(-c2cc(-c3c(C)noc3C)cc3c2C(=O)N(C)C3=O)c1OC | i
Nc1cccc(-c2ccc(N3CCOCC3)nn2)c1 | i
CCOc1ccc(-c2cc(C(=O)O)c3ccccc3n2)cc1OCC | i
COc1ccc(OC)c(NC(=O)c2cc3c(N4CCSCC4)nc(C)cn3n2)c1 | i
O=C(NCc1ccccc1)c1ccc(Cn2cnc3ccccc3c2=O)cc1 | i
COCC1CN(C(C)=O)CC12CCN(C(=O)c1ocnc1C)CC2 (stereo not given) | i
SMILES | KDM5B inh
Cc1cn2nc(C(=O)Nc3ccccc3C)cc2c(N(C)Cc2ccccc2)n1 | i
CC1(C(=O)NC2CCOCC2)CCc2cnc(Nc3ccccc3)nc21 (stereo not given) | i
Cc1noc(C)c1CC(=O)N[C@@H]1CN(c2ccncn2)C[C@H]1CN(C)C | i
CCc1nnc(CN(CC)C(=O)c2cc(S(N)(=O)=O)ccc2F)o1 | i
O=C(c1cccc(Cl)c1)N1CCC(N2CC3CCCN3C2=O)CC1 (stereo not given) | i
COc1ccc(-c2ccc3nnc(CNC(=O)c4cccc(NC(C)=O)c4)n3n2)cc1 | 28µM*
O=C(CC1C(=O)NCCN1Cc1ccccc1)NC1C2CC3CC(C2)CC1C3 (stereo not given) | i
Cc1ccccc1-c1onc(C)c1C(=O)NCc1ccc(Cl)cc1 | i
Cn1ncc2c(C(=O)NC3CC3)cc(-c3ccc(F)cc3)nc21 | 112µM*
COc1ccc(-c2nn(-c3ccccc3)cc2CN(C)CCn2ccnc2C)c(F)c1 | i
Cc1cn2nc(C(=O)Nc3ccc(N(C)C)cc3)cc2c(N2CCCC2)n1 | i
CCOc1ccc(OCCC(=O)OCC(=O)Nc2c(F)cccc2F)cc1 | i
O=C(NCc1ccc(F)cc1)c1nc(-c2ccc(Cl)cc2)c2ccccn12 | 25µM*
O=C(NC1CCN(c2cc(-c3ccc(F)cc3)[nH]n2)CC1)c1cccc2[nH]ccc12 | 32µM*
Cc1nc(-c2ccc(F)cc2)sc1CCNC(=O)C(=O)Nc1ccc2c(c1)OCCO2 | i
Cn1c(COc2ccc(Cl)cc2)nnc1SCCn1cccn1 | i
O=C(COc1ncnc2scc(-c3ccc(F)cc3)c12)Nc1ccc(F)cc1 | i
O=C(NCc1ccccc1F)c1ccc2c(c1)CN(Cc1cccnc1)CCO2 | i
O=c1cc(N2CCOCC2)oc2c(NC3CCOCC3)nccc12 | 35µM*
CCN(CC)C(=O)N1CCCCCCNC(=O)[C@@H]2CCC[C@@H]21 | i
COc1ccc(-c2ccc3c(c2)C(=O)N2CC[C@H](NC(=O)CCC(=O)O)[C@H]2C(=O)N3)cc1 | 20µM*
CN(C)C(=O)N1CCCN(c2nc3ncccc3o2)CC1 | 28µM*
O=C(CCNS(=O)(=O)c1ccc(F)cc1)N1CCN(c2ncccn2)CC1 | i

Screens from PubChem BioAssay.
